According to the supplement of paper PMC6992640:
± gives the standard deviation of the averaged measurements.

Experiments:
Assay in all cases: cell viability (% of vehicle); higher = less cytotoxic
HCI01 [1] = cells of a triple-negative basal-like breast cancer xenograft; details: 1 µM; 72 h
UCD52 [2] = cells of a triple-negative basal-like breast cancer xenograft; details: 1 µM; 72 h
WHIM2 [3] = cells of a triple-negative basal-like breast cancer xenograft; details: 1 µM; 72 h
WHIM30 [4] = cells of a triple-negative basal-like breast cancer xenograft; details: 1 µM; 72 h
HCI01 [5] = details: 10 µM; 72 h
HCI03 = cells of an ER-positive luminal breast cancer xenograft; details: 10 µM; 72 h
HCI09 = cells of a triple-negative luminal androgen receptor type breast cancer xenograft; details: 10 µM; 72 h
HCI11 = cells of an ER-positive luminal breast cancer xenograft; details: 10 µM; 72 h
HCI13 = cells of an ER-positive luminal breast cancer xenograft; details: 10 µM; 72 h
HCI16 = cells of a triple-negative basal-like breast cancer xenograft; details: 10 µM; 72 h
UCD52 [6] = details: 10 µM; 72 h
WHIM2 [7] = details: 10 µM; 72 h
WHIM30 [8] = details: 10 µM; 72 h

SMILES | cell viability (HCI01 [1]) | cell viability (UCD52 [2]) | cell viability (WHIM2 [3]) | cell viability (WHIM30 [4]) | cell viability (HCI01 [5]) | cell viability (HCI03) | cell viability (HCI09) | cell viability (HCI11) | cell viability (HCI13) | cell viability (HCI16) | cell viability (UCD52 [6]) | cell viability (WHIM2 [7]) | cell viability (WHIM30 [8])
CCc1c(Cl)c(O)c(Cl)c(O)c1C(=O)OC1C(C)OC(OCC2=CC=CCC(O)C(C)=CC(CC)C(OC3OC(C)(C)C(OC(=O)C(C)C)C(O)C3O)C(C)=CC(C)=CCC(C(C)O)OC2=O)C(OC)C1O (centres undefined) [Fidaxomicin] | 99.3 | 110 | 122 | 102 | 39.9 ± 12 | 65.5 | 28.6 ± 7.5 | 72.7 | 46.3 ± 0.086 | 56.3 | 44.6 ± 6.6 | 40.7 ± 8.9 | 29.3 ± 0.66
CO[C@@]12[C@H](COC(N)=O)C3=C(C(=O)C(C)=C(N)C3=O)N1C[C@@H]1N[C@@H]12 [Mitomycin C] | 59.3 | 88.3 | 75.4 | 66.9 | 46.7 ± 2.1 | 56.9 | 35.4 ± 3.3 | 64.6 | 45 ± 3.3 | 61.4 | 32.3 ± 0.47 | 47.3 ± 5.7 | 57.77 ± 0.16
CCc1oc2ccccc2c1C(=O)c1cc(Br)c(O)c(Br)c1 [Benzbromarone] | 88.4 | 92.9 | 102 | 88.3 | 65.9 ± 49 | 103 | 33.8 ± 25 | 98 | 128 ± 29 | 97 | 76 ± 7.4 | 40.1 ± 12 | 95.1 ± 20
O=C(O)c1cc(O)c(O)c(O)c1 [Gallic acid] | 96.4 | 97.1 | 82.1 | 102 | 77.5 ± 0.96 | 107 | 90.8 ± 9.4 | 54.3 | 105 ± 7.6 | 126 | 91.2 ± 8.8 | 58 ± 13 | 84.5 ± 8.9
Cn1cnc2c(F)c(Nc3ccc(Br)cc3F)c(C(=O)NOCCO)cc21 | 71.6 | 59.9 | 80.7 | 69.9 | 84.1 ± 12 | 90.7 | 65.6 ± 13 | 76.4 | 70.9 ± 7.1 | 79.6 | 59.8 ± 8.5 | 55.2 ± 20 | 106 ± 14
O=C(NN=Cc1ccc([N+](=O)[O-])o1)c1ccc(O)cc1 [Nifuroxazide] | 78.8 | 91.1 | 95.3 | 77.5 | 63.5 ± 47 | 128 | 37 ± 17 | 82 | 62.8 ± 15 | 91.7 | 62.2 ± 28 | 94.9 ± 15 | 79.2 ± 5.8
CC(C)COc1ccc(CNC(=O)N(Cc2ccc(F)cc2)C2CCN(C)CC2)cc1 [Pimavanserin] | 93.5 | 83.6 | 103 | 88 | 98.1 ± 1.5 | 111 | 56.7 ± 18 | 81 | 171 ± 10 | 87.3 | 46.4 ± 3.1 | 43.7 ± 2.7 | 83.5 ± 3.7
COc1ccccc1OCCNCC(O)COc1cccc2[nH]c3ccccc3c12 (centres undefined) [Carvedilol] | 92.5 | 99.9 | 91.3 | 111 | 97.88 ± 0.3 | 69.9 | 75.9 ± 8.1 | 88.7 | 123.82 ± 0.064 | 127 | 44 ± 1.3 | 46.1 ± 3.3 | 102.1 ± 0.59
[O-]n1ccccc1=S.[O-]n1ccccc1=S.[Zn+2] [Zinc Pyrithione] | 52 | 67.2 | 70.2 | 65.3 | 16 ± 11 | 45.1 | 29.6 ± 26 | 24.8 | 144 ± 130 | 43.1 | 25.6 ± 1.7 | 33 ± 8.9 | 45.5 ± 4.8
N.N.O=C([O-])C1(C(=O)[O-])CCC1.[Pt+2] [Carboplatin] | 87.9 | 80.1 | 99.9 | 77 | 82.1 ± 6.4 | 82.7 | 91.7 ± 4 | 86.4 | 86.87 ± 0.21 | 51 | 39.6 ± 6.8 | 84.8 ± 13 | 89 ± 5.5
CN(C)CCOc1ccc(C(=C(CCCl)c2ccccc2)c2ccccc2)cc1.O=C(O)CC(O)(CC(=O)O)C(=O)O [Toremifene Citrate] | 127 | 98.4 | 119 | 102 | 37.2 ± 1.9 | 63.8 | 34.3 ± 1.8 | 86.8 | 46.4 ± 2.6 | 73.2 | 38.3 ± 2.4 | 43.3 ± 4.1 | 54.4 ± 4.8
CN(C(=O)CN(CCO)CC(=O)N(C)C(C)(C)Cc1ccccc1)C(C)(C)Cc1ccccc1 [Oxethazaine] | 87.3 | 93.6 | 88.5 | 88.4 | 96.6 ± 4.3 | 55.9 | 69.4 ± 40 | 87.9 | 45.7 ± 12 | 83.1 | 39.3 ± 4.8 | 43.2 ± 9.4 | 96.4 ± 9.4
CNCCC(Oc1cccc2ccccc12)c1cccs1.Cl (centres undefined) [Duloxetine HCl] | 85.4 | 95.4 | 91.1 | 79.7 | 87.3 ± 6.3 | 106 | 55.9 ± 34 | 70.8 | 112 ± 11 | 66.6 | 30.9 ± 1.8 | 38.5 ± 0.71 | 80.9 ± 9.8
CC(C)N=c1cc2n(-c3ccc(Cl)cc3)c3ccccc3nc-2cc1Nc1ccc(Cl)cc1 [Clofazimine] | 88.1 | 84.9 | 90.3 | 80.2 | 54.8 ± 28 | 83.9 | 38.8 ± 13 | 88.8 | 43.6 ± 9.1 | 77.6 | 44.2 ± 1.7 | 53.1 ± 15 | 68.8 ± 6.1
COc1cc(Nc2ncc(F)c(Nc3ccc4c(n3)N(COP(=O)(O)O)C(=O)C(C)(C)O4)n2)cc(OC)c1OC [Fostamatinib (R788)] | 116 | 92.3 | 79 | 112 | 88.3 ± 8.6 | 102 | 87.2 ± 7 | 61 | 74.5 ± 1 | 65 | 55.7 ± 3.7 | 58.1 ± 4.2 | 86.6 ± 6.6
COc1cc2ncnc(Nc3ccc(F)c(Cl)c3)c2cc1NC(=O)C=CCN1CCCCC1 | 70.8 | 40 | 43.9 | 54.6 | 34.5 ± 3.5 | 49.8 | 22.3 ± 1.4 | 57 | 24.6 ± 15 | 55.1 | 29.7 ± 2.9 | 43.9 ± 9.3 | 47.4 ± 1.6
Cl.Fc1ccc(C2CCNCC2COc2ccc3c(c2)OCO3)cc1 (centres undefined) [Paroxetine HCl] | 91.6 | 79.7 | 100 | 87.4 | 63.7 ± 19 | 128 | 90.3 ± 17 | 74.8 | 120 ± 6.4 | 77.4 | 38.6 ± 4.8 | 43 ± 7.7 | 80.71 ± 0.29
COC(=O)c1ccc2c(c1)NC(=O)C2=C(Nc1ccc(N(C)C(=O)CN2CCN(C)CC2)cc1)c1ccccc1 [Nintedanib (BIBF 1120)] | 83.1 | 46 | 46.6 | 51.2 | 70.5 ± 19 | 63.6 | 51.4 ± 46 | 59 | 71.2 ± 12 | 85.5 | 34.9 ± 2.4 | 65.2 ± 15 | 47 ± 11
CC(C)(C)Cn1c(N)nc2ccc(-c3[nH]c(C(C)(C)C)nc3-c3ccc(F)cc3)nc21.CS(=O)(=O)O.CS(=O)(=O)O | 67.7 | 46.4 | 65.4 | 61.1 | 58.4 ± 4.5 | 54.2 | 36.8 ± 15 | 81 | 58.7 ± 0.99 | 72.3 | 36.7 ± 1.6 | 39.5 ± 3.9 | 64.2 ± 9.7
COc1cc2c(Oc3ccc4[nH]c(C)cc4c3F)ncnc2cc1OCCCN1CCCC1 [Cediranib (AZD217)] | 81.9 | 29.2 | 25.6 | 47.5 | 69.3 ± 10 | 54 | 43.8 ± 19 | 61.5 | 57.7 ± 16 | 70.1 | 50.84 ± 0.26 | 38.2 ± 7.5 | 68.3 ± 4.1
CC1=C(C(=O)OC(C)C)C(c2cccc([N+](=O)[O-])c2)C(C(=O)OC2CN(C(c3ccccc3)c3ccccc3)C2)=C(N)N1 (centres undefined) [Azelnidipine] | 93.6 | 73.5 | 85.9 | 88.3 | 33.6 ± 1.3 | 59 | 21.5 ± 0.58 | 80.4 | 41.6 ± 5.9 | 62 | 93.5 ± 6.1 | 61.3 ± 19 | 57.7 ± 26
CSc1ccc2c(c1)N(CCC1CCCCN1C)c1ccccc1S2.Cl (centres undefined) [Thioridazine HCl] | 87 | 82.5 | 92.4 | 84.7 | 44.9 ± 9.3 | 52.1 | 26.4 ± 1.2 | 88.4 | 55.6 ± 3.4 | 41.4 | 36.8 ± 0.53 | 42.2 ± 10 | 61.9 ± 3.6
CC(NCCCc1cccc(C(F)(F)F)c1)c1cccc2ccccc12.Cl (centres undefined) [Cinacalcet HCl] | 94.5 | 85.7 | 76.7 | 81.6 | 38.8 ± 2.6 | 46.8 | 21.6 ± 4.7 | 64.8 | 43.3 ± 2.8 | 43.6 | 29.6 ± 2.4 | 43.2 ± 5.7 | 27.6 ± 1.3
COc1cc2c(Nc3ccc(Br)cc3F)ncnc2cc1OCC1CCN(C)CC1 [Vandetanib (ZD6474)] | 70 | 46.5 | 37.5 | 64.8 | 59.1 ± 20 | 32.2 | 30.7 ± 21 | 52.9 | 73.4 ± 36 | 56.4 | 25.2 ± 4.2 | 54.4 ± 11 | 25.7 ± 1.9
Cc1c(-c2ccc(O)cc2)n(Cc2ccc(OCCN3CCCCCC3)cc2)c2ccc(O)cc12.Cl [Bazedoxifene HCl] | 120 | 94.2 | 89.7 | 91.6 | 56.4 ± 32 | 41.6 | 21.6 ± 0.65 | 73.9 | 38 ± 6.1 | 114 | 45.6 ± 2.9 | 53.2 ± 6.3 | 83.1 ± 1.6
COc1cc2nccc(Oc3ccc(NC(=O)C4(C(=O)Nc5ccc(F)cc5)CC4)cc3)c2cc1OC.O=C(O)CC(O)C(=O)O [Cabozantinib malate (XL184)] | 92.9 | 93.9 | 90.8 | 84.4 | 88.7 ± 13 | 45.4 | 58.2 ± 4.8 | 44 | 85.1 ± 15 | 63.4 | 34.5 ± 3.2 | 105 ± 6.6 | 56 ± 1.8
CCCCCCCCCCCCCCCCOP(=O)([O-])OCC[N+](C)(C)C [Miltefosine] | 89.6 | 101 | 85.8 | 92.6 | 98.9 ± 9.1 | 108 | 87.7 ± 30 | 107 | 33.2 ± 0.37 | 82.1 | 77.6 ± 9.7 | 38.2 ± 14 | 58.56 ± 0.43
CCOc1cc2ncc(C#N)c(Nc3ccc(F)c(Cl)c3)c2cc1NC(=O)C=CCN(C)C [Pelitinib (EKB-569)] | 98.5 | 27 | 31.4 | 46.1 | 30.5 ± 8.4 | 60.7 | 21.7 ± 4.1 | 37.7 | 34.2 ± 0.47 | 37.9 | 32.5 ± 1.5 | 31.1 ± 17 | 57.6 ± 12
